Measured values taken from PubChem BioAssay (NCATS).
Results filed as inconclusive are left out. Where a call stands in place of a potency, no number is given. A number with no mark means an inactive call. Calls of active or inactive are those of the source. Calls follow the shape of the dose curve; as a rule, active = well fitted curve in the direction sought with a large enough effect; inconclusive = small, poorly fitted or top-dose-only effect, or another doubt; inactive = no such curve, though single readings can be large; an effect the other way counts as inactive or inconclusive.

Assays:
[1] = molecular target: Cellular tumor antigen p53 (Homo sapiens) (UniProt P04637); test: Primary qHTS for small molecule compounds that upregulate eGFP-tagged delta133p53alpha (in N-terminal) cells. (AID 2060322); details: NCI-H358 eGFP-delta133p53alpha fluorescence, 24 h; activation: active compounds read high; also: nearly all actives have a fitted effect of over 75% in size; also: potency is read from the fitted curve at half-maximal effect
Sequence of Cellular tumor antigen p53 (Homo sapiens) (P04637 whole entry, looked up): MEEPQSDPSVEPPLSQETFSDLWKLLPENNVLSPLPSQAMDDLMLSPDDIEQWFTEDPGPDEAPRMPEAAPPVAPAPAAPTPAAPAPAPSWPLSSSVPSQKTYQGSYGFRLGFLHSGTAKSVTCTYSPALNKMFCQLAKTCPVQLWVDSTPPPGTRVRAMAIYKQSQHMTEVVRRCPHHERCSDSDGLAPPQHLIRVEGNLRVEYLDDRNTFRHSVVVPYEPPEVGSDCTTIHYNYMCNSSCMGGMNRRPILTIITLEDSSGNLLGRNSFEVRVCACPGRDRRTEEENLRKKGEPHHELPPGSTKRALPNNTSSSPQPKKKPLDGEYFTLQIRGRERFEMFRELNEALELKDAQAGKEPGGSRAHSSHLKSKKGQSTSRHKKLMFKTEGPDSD
Outline: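 NCI-H358 cells pre-induced 24 h with 10 ng/ml doxycycline to express N-terminal eGFP-delta133p53alpha, then dosed 24 h at 37C without doxycycline; fixed, Hoechst-stained, GFP intensity by laser scanning cytometry, normalized to DMSO (0%) and 57.5 uM 5-azacytidine (100%).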

[2] = molecular target: Aldehyde dehydrogenase, mitochondrial (Homo sapiens) (UniProt P05091); test: qHTS for Inhibitors of the Aldehyde Dehydrogenase Family (ALDH2) Primary screen (AID 2061308); details: ALDH2 enzyme inhibition qHTS, 1536-well; series mostly up to 56 µM; also: nearly all actives have a fitted effect of over 55% in size
[3] = molecular target: Retinaldehyde dehydrogenase 3 (Homo sapiens) (UniProt P47895); test: qHTS for Inhibitors of the Aldehyde Dehydrogenase Family (ALDH1A3) Primary screen (AID 2061315); details: ALDH inhibition qHTS; series mostly up to 56 µM

Row | SMILES | activation [1] | Potency [2] | Potency [3] | Potency [1] | activity change, negative = inhibition [2] | activity change, negative = inhibition [3]
1 | CC(C)=CCC[C@](C)(O[C@@H]1O[C@H](CO[C@@H]2OC[C@H](O)[C@H](O)[C@H]2O)[C@@H](O)[C@H](O)[C@H]1O)[C@H]1CC[C@]2(C)[C@@H]1[C@H](O)C[C@@H]1[C@@]3(C)CC[C@H](O[C@@H]4O[C@H](CO)[C@@H](O)[C@H](O)[C@H]4O[C@@H]4O[C@H](CO)[C@@H](O)[C@H](O)[C@H]4O)C(C)(C)[C@@H]3CC[C@]12C | 9.67% | inactive | inactive | – | – | –
2 | CC1(C)CC2C3=CCC4[C@@]5(C)CC[C@H](OC6OCC(O)C(OC7OC(CO)C(O)C(O)C7O)C6O)C(C)(C)C5CC[C@@]4(C)[C@]3(C)C[C@H](O)[C@@]2(CO)[C@H](OC(=O)c2ccccc2)C1 (some centres undefined) | 19.8% | inactive | inactive | – | – | –
3 | COc1cc(CCc2ccccc2)c(C(=O)O)c2c1CC(C(C)(C)O)O2 (centres undefined) | -13% | inactive | inactive | – | – | –
4 | CCCNc1ccc2ncc(-c3ccc4[nH]ncc4c3)n2n1 | – | inactive | inactive | 2.39 µM (active) | – | –
5 | C=C1CCC2C(C)(C(=O)OC)CCCC2(C)C1CCC(C)CC(=O)O (centres undefined) | -13% | inactive | inactive | – | – | –
6 | COc1c2c(cc3c1-c1c(cc4c(c1OC)OCO4)CC(C)C(C)C3)OCO2 (centres undefined) | -6.87% | inactive | inactive | – | – | –
7 | CC12CCC(OC3OC(CO)C(O)C(OC4OC(CO)C(O)C(O)C4O)C3O)CC1=CCC1C2CCC2(C)/C(=C3/COC(=O)C3)CCC12O (centres undefined) | -13% | inactive | inactive | – | – | –
8 | CC(C)(O)/C=C1/C(=O)C(C)(C)C(=O)C(C)(C)C1(O)O[C@@H]1O[C@H](COC(=O)c2cc(O)c(O)c(O)c2)[C@@H](O)[C@H](O)[C@H]1O (some centres undefined) | 0.763% | inactive | inactive | – | – | –
9 | CC(=O)O[C@H]1CC[C@@]2(CI)C(=CC[C@@H]3[C@@H]2CC[C@]2(C)[C@@H]([C@H](C)CCCC(C)C)CC[C@@H]32)C1 | 21.7% | – | – | – | -4.11% [at 11.2 µM] | 5.91% [at 11.2 µM]
10 | COc1cc2c(cc1OC)N1C(=O)C[C@]34C=CCN5CC[C@@H]2[C@@H](CC3)[C@]514 | 3.05% | inactive | inactive | – | – | –
11 | CC1(C)C2CC(OC3OC(COC4OCC(O)(CO)C4O)C(O)C(O)C3O)C1(C)CC2O (centres undefined) | 1.79% | inactive | inactive | – | – | –
12 | Cc1ccc(C2(COC(=O)C(C)C)CO2)c(OC(=O)C(C)C)c1 (centres undefined) | 3.82% | inactive | inactive | – | – | –
13 | COc1ccc(C(=O)O[C@H]2CC(C)=CC[C@@]3(C)[C@@H](OC(C)=O)C[C@@](O)(C(C)C)[C@H]23)cc1 | 1.79% | inactive | inactive | – | – | –
14 | C=CC(C)(O)CC/C=C(\C)C(=O)OCC1OC(OC2CCC3(C)C(CCC4(C)C3CC=C3C5CC(C)(C)C(O)CC5(C(=O)O)CCC34C)C2(C)C)C(O)C(OC2OC(CO)C(O)C(OC3OC(CO)C(O)C(OC4OC(COC5OC(CO)C(O)C(O)C5O)C(O)C(O)C4O)C3O)C2O)C1O (centres undefined) | 9.92% | – | – | – | 1.9% [at 11.2 µM] | -5.36% [at 11.2 µM]
15 | COc1cc(O)c([C@@H](CC(=O)N2CC(C)CC(C)C2)c2ccc3c(c2)OCO3)c(OC)c1 (some centres undefined) | 28.3% | inactive | inactive | – | – | –
16 | CC(C)(O)CC(CO)NC(=O)CC(O)CC(=O)Cc1ccccc1 (centres undefined) | 22.1% | inactive | inactive | – | – | –
17 | OC[C@H]1O[C@@H](OCCc2ccc(O)cc2)[C@H](O[C@@H]2OC[C@](O)(CO)[C@H]2O)[C@@H](O)[C@@H]1O | 1.79% | inactive | inactive | – | – | –
18 | CC1(C)CC[C@]2(C(=O)OC3OC(CO)C(O)C(O)C3O)CC[C@]3(C)C(=CCC4[C@@]5(C)CC[C@H](OC6OC(C(=O)O)C(O)C(OC7OC(CO)C(O)C(O)C7O)C6O)C(C)(C)C5CC[C@]43C)C2C1 (some centres undefined) | -22.1% | inactive | inactive | – | – | –
19 | C[C@@H]1O[C@@H](O[C@H]2[C@H](OC(=O)[C@]34CCC(C)(C)C[C@H]3C3=CCC5[C@@]6(C)CC[C@H](O[C@@H]7O[C@H](CO[C@@H]8OC[C@H](O)[C@H](O)[C@H]8O)[C@@H](O)[C@H](O)[C@H]7O)C(C)(C)C6CC[C@@]5(C)[C@]3(C)C[C@H]4O)OC[C@@H](O)[C@@H]2O)[C@H](O)[C@H](O[C@@H]2OC[C@](O)(CO)[C@H]2O)[C@H]1O[C@@H]1OC[C@H](O)[C@H](O[C@@H]2OC[C@@H](O)[C@H](O)[C@H]2O)[C@H]1O (some centres undefined) | 5.36% | – | – | – | 7.19% [at 11.2 µM] | 10.7% [at 11.2 µM]
20 | COC(=O)C1=CO[C@@H](O[C@@H]2O[C@H](CO)[C@@H](O)[C@H](O)[C@H]2O)[C@H]2[C@@H]1C=C[C@]21C=C([C@H](C)OC(=O)/C=C/c2ccc(O[C@@H]3O[C@H](CO)[C@@H](O)[C@H](O)[C@H]3O)cc2)C(=O)O1 | -1.79% | inactive | inactive | – | – | –
21 | CC(C)(C)CCN1C[C@@H]2C(CNC(=O)c3cc(Cl)cc(Cl)c3)[C@@H]2C1 (some centres undefined) | 26.3% | inactive | inactive | – | – | –
22 | CC(C)[C@@](O)(c1ccc2cc(OC(F)F)c(OC(F)F)cc2c1)c1cn[nH]n1 | -0.333% | inactive | inactive | – | – | –

Row | SMILES | activation [1] | Potency [2] | Potency [3] | Potency [1] | activity change, negative = inhibition [2] | activity change, negative = inhibition [3]
23 | CC1CCC2(NC1)OC1C(=O)C3C4CCC5CC(O[C@@H]6O[C@H](CO)[C@@H](O)[C@H](O)[C@H]6O[C@@H]6O[C@@H](C)[C@H](O)[C@@H](O)[C@H]6O)CCC5(C)C4CCC3(C)C1C2C (some centres undefined) | 10.7% | inactive | inactive | – | – | –
24 | CCC(=O)O[C@H]1C(C)(C)[C@H]([C@@H](O)C(=O)OC)[C@]2(C)C(=O)[C@@]1(O)[C@H]1O[C@]13C1CC(=O)O[C@@H](c4ccoc4)[C@]1(C)CCC32 (some centres undefined) | -20.6% | inactive | inactive | – | – | –
25 | O=C(Nc1ccc(N(Cc2ccsc2)C(=O)Cn2nnc3ccccc32)cc1)C1CC1 | 11.6% | inactive | inactive | – | – | –
26 | C[C@H](NC(=O)C(C)(C)Oc1ccc(C(F)(F)F)cn1)[C@@H](Cc1ccc(Cl)cc1)c1cccc(C#N)c1 | 5.36% | inactive | inactive | – | – | –
27 | C/C=C(\C)C(=O)OC[C@H]1O[C@@H](O[C@H]2[C@@H](O[C@H]3O[C@H](COC(=O)/C(C)=C/C)[C@@H](O)[C@H](O)[C@H]3O[C@@H]3O[C@H](COC(=O)/C(C)=C/C)[C@@H](O)[C@H](OC(=O)/C(C)=C/C)[C@H]3O)O[C@H](COC(=O)/C(C)=C/C)[C@@H](O)[C@@H]2O)[C@H](O)[C@@H](O)[C@@H]1O | -15.3% | inactive | inactive | – | – | –
28 | O=C(O)Cc1nn(Cc2nc3cc(C(F)(F)F)ccc3s2)c(=O)c2nccnc12 | -6.33% | inactive | inactive | – | – | –
29 | O=S(=O)(c1ccccc1)N(CC(F)(F)F)c1ccc(C(O)(C(F)(F)F)C(F)(F)F)cc1 | -3.67% | inactive | inactive | – | – | –
30 | COc1ccc2c3c1O[C@H]1C[C@@H](O)C=C[C@@]31CCN(C)C2 | 27.7% | inactive | inactive | – | – | –
31 | CC(=O)c1c(O)cc2c(c1C)C(=O)CC(O)C2 (centres undefined) | -14.5% | inactive | inactive | – | – | –
32 | Nc1nc2c(nc(Sc3ccc(Cl)cc3)n2[C@@H]2O[C@@H]3COP(=O)(O)O[C@H]3[C@H]2O)c(=O)[nH]1 | 1% | inactive | inactive | – | – | –
33 | C[C@H]1[C@H](C)CC[C@]2(C(=O)O)CC[C@]3(C(=O)O)C(=CCC4[C@@]5(C)CC[C@H](O[C@@H]6O[C@H](C)[C@@H](O)[C@H](O)[C@H]6O)C(C)(C)C5CC[C@]43C)[C@H]12 (some centres undefined) | -5.36% | inactive | inactive | – | – | –
34 | Cc1cc(C(=O)N2Cc3cnn(C)c3Nc3ccccc32)ccc1CNC(=O)N1CCN(Cc2cc(O)cc(O)c2)CC1 | -7.16% | inactive | inactive | – | – | –
35 | COc1cc(CN(CCN)C(=O)c2cccs2)ccc1OCc1ccccc1 | 24.3% | inactive | inactive | – | – | –
36 | CC1=C(C)C(=O)OC(C(C)C2CCC3C4C5OC5C5(O)CC(OC6OC(CO)C(OC7OC(C)C(O)C(O)C7O)C(O)C6O)CC(O)C5(C)C4CCC23C)C1 (centres undefined) | 3.57% | inactive | inactive | – | – | –
37 | CC(=O)OC[C@@]12[C@@H](OC(C)=O)C[C@@H](C)[C@](C)([C@@H]3C[C@H]4C=CO[C@H]4O3)[C@H]1CCC[C@]21CO1 | 0% | inactive | inactive | – | – | –
38 | C=C1CC2[C@]3(C)C(=C(O)C(=O)[C@@]2(C)[C@]2(C(=O)OC)C(=O)C(C)OC(=O)[C@@]12C)C(C)(C)C(=O)CC3O (some centres undefined) | 18.3% | inactive | inactive | – | – | –
39 | C=C1C(OC(=O)/C(C)=C\C)[C@@]23CCC4[C@@](C)(CCC[C@@]4(C)C(=O)O)C2CC[C@H]1C3OC(C)=O (some centres undefined) | -28.2% | inactive | inactive | – | – | –
40 | CC1CCC2C(C)(C)C(O)CCC2(C)C12Cc1c(O)cc3c(c1O2)CN(C(CCC(N)=O)C(=O)O)C3=O (centres undefined) | -13.7% | inactive | inactive | – | – | –
41 | CC(C)CC[C@@H](O)[C@](C)(O)[C@H]1CC[C@@]2(O)C3=CC(=O)[C@@H]4C[C@@H](O)[C@@H](O)C[C@]4(C)[C@H]3CC[C@]12C | -7% | inactive | inactive | – | – | –
42 | C/C=C/C1=CC2=CC(=O)C(C)(O)C(OC(=O)c3c(C)cc(O)cc3O)C2CO1 (centres undefined) | -12.2% | inactive | inactive | – | – | –
43 | C=CC(C)(CC/C=C(\C)C(=O)OC)OC1OC(COC(=O)CC(C)(O)CC(=O)O)C(OC2OC(CO)C(O)C(O)C2O)C(O)C1O (centres undefined) | -11.5% | inactive | inactive | – | – | –
